# Bioassay records from PubChem.
# IL-1B inflam inh – inhibitors of inflammasome signaling (IL-1 beta secretion); 4.7% of 360,000 active; THP-1 LPS/ATP IL-1B secretion, AlphaLISA, 16 h; stronger effect = lower value; AID 743279; activity change, % at 57.5 µM; in the data active = activity change below about -50%; inconclusive = mostly about -30% to -49%; also: % is scaled to controls: 0 for no effect and ±100 for the full control effect
#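 THP-1 cells pretreated 1 hr with compounds (up to 57.5 uM final), then stimulated with LPS (250 ng/mL final) plus ATP (1.25 mM final); secreted IL-1B measured by AlphaLISA after 16 hr, decreased signal indicating inhibition.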
# VP16 counter – Gal4-VP16 reporter inhibition counter-screen | AID 2546 | 3.5% of 310,000 active | Potency, µM (series often up to 53.6 µM), for inactives: at the top dose activity, negative = inhibition, usual class: inhibitors | Drosophila S2 Gal4-VP16 UAS-luciferase, luminescence, 20 h;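 also: Gal4-VP16 expression switched on by copper sulfate through the metallothionein promoter; potency is read from the fitted curve at half-maximal effect; % is scaled to controls: 0 for no effect and ±100 for the full control effect; nearly all actives have a fitted effect of over 50% in size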
# SW480 rerep – inducers of DNA re-replication in SW480 colon cancer cells. 1.8% of 340,000 active. SW480 DNA re-replication, Hoechst DNA content imaging, 48 h. Potency, µM (top dose mostly 46.1 µM), for the others: top-dose re-replication activation, hits mostly activators; also: potency is read from the fitted curve at half-maximal effect; % of control where 0% means no effect; nearly all actives have a fitted effect of over 55% in size
#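 First, 250 cells per well were seeded. Next, compound or vehicle (23 nL) was pinned in, plates sat 48 hr at 37 C. Finally Hoechst was added for 40 min before fluorescence scanning.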
# RORgamma inh – inhibitors of mouse ROR gamma transcriptional activity. Drosophila S2 Gal4-RORgamma UAS-luciferase reporter, 20 h. AID 2551. Potency, µM (top dose mostly 53.6 µM), inactives show at the top dose activity change, negative = inhibition, actives largely listed as inhibitors. P51450. 5.4% of 310,000 active; also: potency is read from the fitted curve at half-maximal effect; % is scaled to controls: 0 for no effect and ±100 for the full control effect; nearly all actives have a fitted effect of over 60% in size
# Target sequence (P51450 whole entry, looked up, the tested form may be a part): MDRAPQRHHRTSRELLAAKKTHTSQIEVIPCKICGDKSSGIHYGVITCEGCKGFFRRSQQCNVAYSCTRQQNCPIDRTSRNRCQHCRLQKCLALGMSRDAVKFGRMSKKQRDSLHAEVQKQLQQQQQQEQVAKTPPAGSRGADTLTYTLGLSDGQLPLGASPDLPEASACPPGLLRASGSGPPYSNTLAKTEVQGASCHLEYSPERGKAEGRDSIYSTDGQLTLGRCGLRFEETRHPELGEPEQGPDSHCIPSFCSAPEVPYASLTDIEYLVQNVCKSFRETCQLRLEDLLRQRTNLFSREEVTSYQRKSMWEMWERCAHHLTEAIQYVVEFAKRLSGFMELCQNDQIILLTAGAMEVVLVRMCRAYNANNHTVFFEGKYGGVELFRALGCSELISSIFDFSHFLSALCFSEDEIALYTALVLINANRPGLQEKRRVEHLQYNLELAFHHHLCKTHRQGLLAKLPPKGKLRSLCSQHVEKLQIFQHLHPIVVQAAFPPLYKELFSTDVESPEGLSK
#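 Luminescence from a UAS-regulated Photinus luciferase reporter in stably transfected Drosophila Schneider cells is measured; decreased signal marks ROR gamma inhibition. Fusion expression is induced by 700 uM copper sulfate for 20 hr.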
# MCF10A rereplic – induces DNA re-replication in MCF 10a normal breast cells | MCF 10A DNA re-replication, Hoechst nuclear intensity, 48 h | Potency, µM (series often up to 46.1 µM), for inactives: at the top dose activity, positive = re-replication, most hits filed as activators | 2.9% of 350,000 active | AID 624296; also: potency is read from the fitted curve at half-maximal effect; % of control where 0% means no effect; nearly all actives have a fitted effect of over 50% in size
# * hit, by the source's call; ? = inconclusive; nt = no result given; [ ] = dose if it differs, or a comment. Rows were chosen to be rich in hits. Some 11% of all compounds tested hit in one or more screens of this group. Unless noted, calls follow the shape of the dose curve; as a rule, active = well fitted curve in the direction sought with a large enough effect; inconclusive = small, poorly fitted or top-dose-only effect, or another doubt; inactive = no such curve, though single readings can be large; an effect the other way counts as inactive or inconclusive.
SMILES,IL-1B inflam inh,VP16 counter,SW480 rerep,RORgamma inh,MCF10A rereplic
COc1ccc(-n2sc3ccc(F)cc3c2=O)cc1,-106*,nt,9%,nt,?
c1ccc(SCc2nc(-c3ccncc3)no2)cc1,?,11µM*,2%,?,?
CC(C)CSC1=NSC2=NC(=O)/C(=C\c3cccs3)C(=N)N12,-73*,-15%,10%,?,21µM*
O=C1NN(c2ccc(F)c(Cl)c2)C(=O)/C1=C\c1cccc(OC(=O)c2cccs2)c1,5,13%,0%,33%,15µM*
COc1cccc(C(=O)Nc2nnc(SCC(=O)Nc3ccc(NC(C)=O)cc3)s2)c1,-7,?,2%,11µM*,-4%
O=C(N/N=C(\CC(=O)c1cccs1)C(F)(F)F)c1ccncc1,nt,-29%,7.3µM*,-19%,?
CN1CCN(C(=S)Nc2cccc(S(=O)(=O)N(C)C)c2)CC1,0,6%[10 µM],-30%,26%,-4%
C=C1CCC[C@]2(C)C[C@H]3OC(=O)C(CN(Cc4ccc(OC)c(OC)c4)CC(C)O)[C@H]3CC12 (some centres undefined),-98*,-10%,?,-16%,-13%
CN(C)CCC(Oc1ccccc1OCc1ccccc1)c1ccccc1 (centres undefined),-90*,nt,?,nt,?
CCN(CC)CCC(c1ccc(N(C)C)cc1)c1c(OC)cc(OC)c2c1OC(=O)CC2c1ccc(N(C)C)cc1 (centres undefined),nt,0%,nt,28%,nt
Nc1ccc(C(=O)Nc2cccc3ncccc23)cc1,34,nt,2%,nt,15%
CCCCn1c(Nc2ccccc2)nc2ccccc21,-16,-4%,25%,-31%,9%
CC(=O)Nc1ccc(S(=O)(=O)NN=CCCc2ccccc2)cc1,20,nt,-7%,nt,-10%
Cc1cccc(-n2cc[nH]c2=S)c1,0,?,1%,7.9µM*,3%
COc1cc(NC(=O)/C=C/c2ccccc2)c(C(=O)O)cc1OC,-4,-6%,8%,-3%,0%
Nn1cc(-c2ccccc2)nc1SCC(=O)N1CCN(S(=O)(=O)c2ccc3ccccc3c2)CC1,-51*,12%,-3%,10%,-2%
Cc1ccc(NC(=O)C2COc3ccccc3O2)cc1S(=O)(=O)N1CCCCC1 (centres undefined),-13,nt,0%,nt,22%
Nc1ccc2cc3ccc(N)cc3nc2c1,nt,?,-14%,-41%[10 µM],-21%
Cc1cccn2cc(-c3ccc(F)cc3)nc12,7,?,-5%,?,17%
CN(C)C(CNC(=O)CCc1nc2cc(Cl)ccc2n(Cc2ccccc2)c1=O)c1ccccc1 (centres undefined),-67*,nt,?,nt,14%
CC1(C)Cc2c(cnn2-c2ccc(F)cc2)C(NC(=O)C2=NNC(=O)CC2)C1 (centres undefined),29,-3%,?,19%,9%
O=C(Cn1c(=O)n(CCC(=O)N2CCCCC2)c(=O)c2sccc21)NCc1ccccc1,-11,-2%,-7%,0%,-2%
Cc1c(C(=O)NN2CCOCC2)oc2ccccc12,-13,-2%,-23%[1.84 µM],1%,?
Cc1ccc(C)c(NS(=O)(=O)c2cc(C(=O)Nc3ccccc3-c3ccccc3)ccc2Cl)c1,-61*,1%,-9%,22%,4%
COc1cc(-c2nnc(COC(=O)c3ccc([N+](=O)[O-])o3)o2)cc(OC)c1OC,9,nt,nt,nt,nt
SMILES,IL-1B inflam inh,VP16 counter,SW480 rerep,RORgamma inh,MCF10A rereplic
COc1cc(C=O)ccc1Oc1nc(Nc2ccc(F)cc2F)nc(N2CCOCC2)n1,-56*,-7%,0%,-9%,?
O=S(=O)(NC1c2cccc3cccc(c23)C1N1CCN(CCO)CC1)c1ccccc1 (centres undefined),-8,-3%,6%[9.22 µM],-25%,23µM*
Cc1cc2cc(CCNC(=O)C(=O)c3c[nH]c4ccccc34)c(=O)[nH]c2cc1C,-56*,0%,19%,23%,?
CC(C)CO/N=C1/C[C@@H](O)[C@@H](O)[C@@H]2[C@@H]3C(=O)N(Cc4ccc5c(c4)OCO5)C(=O)[C@H]3CC[C@@H]12,nt,-5%[10 µM],nt,13%[10 µM],nt
CCN(C(=O)c1ccc(C(C)(C)C)cc1)c1nnc(Cn2nnc3ccccc32)s1,-15,5.6µM*,?,?,29%
COC(=O)[C@]12CCCCC=C1N(CCC1=CCCCC1)C(=O)[C@H](CC(=O)N1CCN(C(=O)c3ccco3)CC1)C2,-15,nt,nt,nt,nt
Cc1cccc(NC(=O)c2ccc(S(=O)(=O)N(C)C)cc2)n1,-13,-4%,0%,?,-1%
CCOC(=O)C1CCCN(c2ncnc3c2cnn3-c2ccc(Cl)cc2)C1 (centres undefined),-12,-17%,-9%,12%,?
CN(C)c1ccc(-c2cncnc2NCc2ccccc2)cc1,nt,-8%,nt,?,nt
CN(CC(O)COc1ccc(OCC(O)CN(C)C2CCCCC2)cc1)C1CCCCC1 (centres undefined),0,-14%,?,-9%,-3%
C=CCNC(=O)N1CCCC(N2CCN(c3ccccc3OC)CC2)C1 (centres undefined),11,-1%,-5%,2%,1%
COc1ccc(S(=O)(=O)Nc2ccccc2C)cc1,-7,17%,13µM*,-6%,21µM*
O=C(Cc1ccccc1)Nc1ccccc1N1CCOCC1,16,1%,-7%,-1%,3%
O=C(Cc1ccc(NC(=O)C2CCCN(C(=O)C3CCC3)C2)cc1)Nc1cccc(C(=O)N2CCCCC2)c1 (centres undefined),8,nt,?,nt,1%
O=C(NCc1nnc(SCC(=O)N2CCN(c3ccccc3)CC2)o1)c1ccc(F)cc1,51,-15%,7%,?,-4%
O=C(Nc1ccc(-c2nc3c(ccc4ccccc43)o2)cc1)c1ccco1,13,?,?,?,4.6µM*
CCn1c(SCC(=O)NCc2ccco2)nnc1-c1cccs1,19,?,1%,11µM*,1%
COc1cccc(-n2ccnc2SCC(=O)Nc2ccccc2F)c1,-70*,-4%,9%,?,27%
CN1CCN(C(=S)NC(=O)c2cccc(S(=O)(=O)N(C)C)c2)CC1,-2,?,6%[1.84 µM],14µM*,-29%
Cc1nn(C)c(C(=O)NC(=S)Nc2ccccc2Br)c1Cl,?,14µM*,-7%,8.9µM*,-27%
Cn1cnnc1SCc1ccc(C(=O)N=Nc2c(O)n(C)c3ccccc23)cc1,-55*,3%,?,26%,4%
COc1ccc(NC(=O)CSc2n[nH]c(-c3ccccn3)n2)cc1,150,?,?,16µM*,?
Cn1ncc(Br)c1C(=O)NC1CCCCCC1,11,14%,-2%,13%,9%
COc1ccc(CCNC(=O)c2cc(S(=O)(=O)N3CCCCC3)ccc2Cl)cc1,-2,nt,18µM*,nt,?
CCCC1(C(=O)OC)C=C2C(=C(C)C(=O)C2C)CN1 (centres undefined),nt,6%,nt,-19%,nt
